Laboratory results published in PubChem BioAssay (NCI).
“And” between values parts separate entries of the source, which are not always exact repeats. Equal values may be shown once. About 83,000 compounds went through this panel and 20% of them were active in at least one assay; those are over-represented in the sample as a whole.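 For each line, cells grew in 96-well plates with the test compound present at a single concentration for 48 hours.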 Unmarked numbers belong to inactive results. The source made the active and inactive calls.

System: SNB-75 CNS
Assay: NCI-60 one-dose screen, 48 h (100 = growth as untreated, 0 = no growth, -100 = all killed)
Conditions: 10 µM
Method: Growth inhibition of the SNB-75 human tumor cell line is measured as a screen for anti-cancer activity. Cells are grown in 96 well plates and exposed to the test compound for 48 hours. Compounds are tested at a single concentration, which is 10^-5 M for most compounds. The reported endpoint is percent growth (GI% or GIPRCNT), where numbers from 0 - 100% represent growth inhibition, and numbers from -100% - 0 represent cell death. For example, a value of 40 represents 60% growth inhibition. A value of 0 means no net growth occurred over the course of the experiment. A value of -40 indicates 40% of cells at the beginning of the experiment died by the end of the experiment. A value of -100 means all cells are dead at the end of the experiment.
NCI-60 Human Tumor Cell Lines Screen was performed using the standard one-dose NCI protocol, which is described in more detail at https://dtp.cancer.gov/discovery_development/nci-60/default.htm.
Compounds with GIPRCNT values below 10 were considered active. Activity score was based on GIPRCNT using the following formula: […]
Score is 0 for GIPRCNT values of 100 or above, 50 for GIPRCNT values of 0, and 100 for GIPRCNT values of -100.

| SMILES | growth [%] |
| --- | --- |
| O=c1ccn2c(n1)OC1CC2OC1COC(c1ccccc1)(c1ccccc1)c1ccccc1 (stereo not given) | 107 |
| S=c1nc[nH]c2nc[nH]c12 | 55.9 |

Same assay, conditions: 10 µM unless noted

| SMILES | growth |
| --- | --- |
| Nc1ccccc1SC(CC(=O)c1ccccc1)c1cccc([N+](=O)[O-])c1 (stereo not given) | 74.9% and 78.1% |
| Nc1ccc(O)c(C(=O)O)c1 | 74.4% and 97.2% and 94.7% |
| CCOC(=O)c1csc(N)n1 | 84.5% and 86% |
| Cc1onc(-c2c(F)cccc2Cl)c1-c1ncc(-c2ccc(Cl)cc2)o1 | 84% and 62% |
| O=c1[nH]c(=O)c2[nH]c(=O)[nH]c2[nH]1 | 89.8% |
| COc1ccc2nccc(Cl)c2c1 | 91.1% |
| CC(=O)Oc1ccc(C(c2ccc(OC(C)=O)cc2)c2ccccn2)cc1 | 56.7% and 80.9% |
| O=C1C=CC[C@H](/C=C/c2ccccc2)O1 | 53.8% and 70.9% |
| CCc1ccc(OC(=O)CCl)cc1 | 89.7% |
| CN1C2C=CC(=O)C1C1C(=O)N(c3ccccc3)C(=O)C12 (stereo not given) | 92.6% |
| CC(C)(C)OC(=O)CC1(O)CCCCC1 | 90.8% |
| S=c1nn[nH]n1C1CCCCC1 | 95.2% |
| N#Cc1c[nH]n2ccnc12 | 103% |
| CC(=O)c1cc2ccccc2o1 | 101% |
| Nc1c(Cl)cc2c(c1Br)C(=O)c1ccccc1C2=O | 94.2% |
| COc1ccc([N+](=O)[O-])cc1OC | 98% |
| COC(=O)C(Cc1cn(C(C)=O)c2ccccc12)P(=O)(OC)OC (stereo not given) | 89.5% |
| NCCSSC/C=C\CSSCCN | 91.6% |

| SMILES | growth |
| --- | --- |
| Oc1cccnc1CN1CCOCC1 | 88.9% and 81.5% |
| CC1=CC(=O)c2cccc(NC3=NCCO3)c21 | 84.6% |
| O=C(c1ccncc1)c1c(Cc2ccccc2)ccc2ccccc12 | 90.4% |
| CCCC(=O)OCC(COC(=O)CCC)OC(=O)CCC | 93.5% |
| Nc1nc(N)c2cc(S(=O)(=O)c3ccccc3)ccc2n1 | 78.7% and 76.9% |
| ON=C(C1CCCCC1)C1CCCCC1 | 87.3% |
| CCOC(=O)c1ccc(N2C(=O)C(Cl)(c3ccccc3)C2c2ccco2)cc1 (stereo not given) | 82.3% |
| O=C1C(=O)c2ccccc2C(O)=C1CC=C(Cl)Cl | 54.3% and 57.4% |
| N#CC(=S)Nc1ccc(Cl)c(Cl)c1 | -3.27% (active) |
| COC(=O)c1nc(=S)[nH]c(C(=O)OC)c1C(=O)c1ccc(OC)cc1 | 101% |
| CC(O)CCNC(c1ccccc1)C(O)c1ccccc1 (stereo not given) | 96.5% |
| CCCCCc1cc[n+](CC(=O)c2ccccc2)cc1 | 92.6% |
| O=C1CCC(=O)N1CC1CC2CCC1C2 (stereo not given) | 87.2% and 73.1% |
| Cc1ccc(N)cc1S(=O)(=O)O | 97.3% |
| Nc1ccc(Cl)c(S(=O)(=O)O)c1 | 93.3% |
| NNC(=O)Nc1ccccc1 | 87.9% |
| CCN(CC)C(CC(=O)c1ccccc1)C(=O)c1ccccc1 (stereo not given) | 114% |
| CCc1ccccc1-n1[nH]c(C)c(C=N)c1=O | 101% |

Same assay, conditions: 50 µM

| SMILES | growth [%] |
| --- | --- |
| S=c1nc[nH]c2nc[nH]c12 | 43.7 |

Same assay, conditions: 100 µM

| SMILES | growth [%] |
| --- | --- |
| O=c1ccn2c(n1)OC1CC2OC1COC(c1ccccc1)(c1ccccc1)c1ccccc1 (stereo not given) | 95.6 |
